Screen size: about 330,000 compounds; about 520 (0.16%) were called active. This is one part of a sample in which actives are shown more often than they occur.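 Rule for the calls: active = inhibition of at least 50% in every replicate; inconclusive = best replicate reaches 50% inhibition but some replicates fall short; inactive = the rest.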

For this experiment, the target named is Histone acetyltransferase RTT109 (Candida albicans (strain SC5314 / ATCC MYA-2876)) (UniProt Q5AAJ8). Briefly: inhibitors of C. albicans Rtt109/Vps75 HAT, primary screen, biochemical, ThioGlo CoA-SH fluorescence, plate reader (AID 540336). The settings on record: purified Rtt109/Vps75, ThioGlo CoA-SH fluorescence, 4 h; at 34.9 µM; active compounds read high.
Histone acetyltransferase RTT109 (Candida albicans (strain SC5314 / ATCC MYA-2876)), sequence (Q5AAJ8 whole entry, looked up): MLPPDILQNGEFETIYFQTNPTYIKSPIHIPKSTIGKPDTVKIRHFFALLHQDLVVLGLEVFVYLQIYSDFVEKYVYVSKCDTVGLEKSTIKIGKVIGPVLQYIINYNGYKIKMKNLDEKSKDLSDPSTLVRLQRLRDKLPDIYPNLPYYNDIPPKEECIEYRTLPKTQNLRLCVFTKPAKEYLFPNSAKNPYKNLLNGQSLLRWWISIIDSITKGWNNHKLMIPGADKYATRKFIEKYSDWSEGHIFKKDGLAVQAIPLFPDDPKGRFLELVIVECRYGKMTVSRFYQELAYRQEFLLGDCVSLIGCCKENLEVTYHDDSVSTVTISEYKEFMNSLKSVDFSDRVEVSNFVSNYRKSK
As usually defined, the inhibition is the relative decrease from the control value, in per cent. Turning to `CCCCCCCCCCCCn1ccc(=N)cc1`, the inhibition was 64.2% (active).

In the case of `COC1C(O)C(C)OC(OC2CCC3(C=O)C(CCC4C3CCC3(C)C(C5=CC(=O)OC5)CCC43O)C2)C1O` (stereo not given), the inhibition was 9.01% (inactive).

As to `O=C(c1ccccc1)C(O)(CN1CCCCC1)c1ccccc1` (stereo not given), the inhibition was -0.455% (inactive).

Consider `CCC(C)(O)C(=O)OC1C(=O)OC2CC3C(C)=CC(=O)C(O)C3(C)C3C4(O)OCC23C1C(C)C4O` (stereo not given), for which the inhibition is 11.1% (inactive).

Regarding `CC(=O)OC1C2(CC3N4C(=O)C5(CO)SSC4(CC31O)C(=O)N5C)OC(C)C(C)(C)C2=O` (stereo not given), the inhibition is -1.66% (inactive).

Source of the values: PubChem BioAssay AID540336 (Broad Institute, 2011).
